High-throughput results from PubChem.
IDE exosite FP: exo-site inhibitors of human IDE, primary screen, biochemical, fluorescence anisotropy, probe displacement; Insulin-degrading enzyme (Homo sapiens), P14735; purified IDE, FL-6b probe fluorescence polarization; active compounds read low; z-score at 20 µM; hit rate 6.3% among 17,000;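 active = z-score of -3 or lower, meaning strong loss of probe binding signal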;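 note: His-tagged human IDE residues 42-1019 made in E. coli with 30 nM FL-6b probe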
Target sequence (P14735 42-1019 limits assumed): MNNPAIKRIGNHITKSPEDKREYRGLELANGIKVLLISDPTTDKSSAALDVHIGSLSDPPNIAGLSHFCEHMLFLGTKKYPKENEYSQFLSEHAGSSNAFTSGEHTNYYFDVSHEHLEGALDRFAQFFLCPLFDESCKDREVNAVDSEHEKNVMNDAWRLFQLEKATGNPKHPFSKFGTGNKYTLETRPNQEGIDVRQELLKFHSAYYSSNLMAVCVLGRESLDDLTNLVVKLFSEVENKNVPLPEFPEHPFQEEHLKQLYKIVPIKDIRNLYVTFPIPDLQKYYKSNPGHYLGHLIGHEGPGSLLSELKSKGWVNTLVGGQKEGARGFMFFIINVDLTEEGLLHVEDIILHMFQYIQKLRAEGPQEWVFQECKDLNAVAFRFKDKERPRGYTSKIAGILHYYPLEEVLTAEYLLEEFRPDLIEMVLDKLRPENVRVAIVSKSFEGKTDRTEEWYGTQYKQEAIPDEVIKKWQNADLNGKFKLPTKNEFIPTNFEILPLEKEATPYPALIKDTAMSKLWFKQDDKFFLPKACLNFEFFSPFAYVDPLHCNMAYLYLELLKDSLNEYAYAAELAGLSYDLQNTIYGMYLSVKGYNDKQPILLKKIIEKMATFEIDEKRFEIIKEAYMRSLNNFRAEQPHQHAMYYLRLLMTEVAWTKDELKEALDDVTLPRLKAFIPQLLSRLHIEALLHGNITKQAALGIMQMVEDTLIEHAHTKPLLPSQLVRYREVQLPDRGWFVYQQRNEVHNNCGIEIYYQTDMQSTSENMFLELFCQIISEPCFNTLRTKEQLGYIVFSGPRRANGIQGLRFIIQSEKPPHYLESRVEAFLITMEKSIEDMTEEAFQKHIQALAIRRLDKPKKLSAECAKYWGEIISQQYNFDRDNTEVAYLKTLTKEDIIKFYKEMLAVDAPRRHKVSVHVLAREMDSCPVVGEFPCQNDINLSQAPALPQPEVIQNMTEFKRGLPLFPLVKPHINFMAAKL
Active calls of the source: *. This excerpt belongs to a sample that is enriched for hits.

SMILES	IDE exosite FP
COc1ccccc1C#Cc1ccc([C@H]2[C@@H](C#N)N(C(=O)C3CC3)[C@@H]2CO)cc1	-5.3*
COc1ccc2c3c([nH]c2c1)[C@H](CO)N(C(=O)Nc1ccc(F)cc1)CC31CCN(C(=O)Cc2ccncc2)CC1	1.2
O=S(=O)(c1ccccc1)N1CC2(C1)[C@@H](c1ccccc1)[C@@H](CO)N2CC1CCOCC1	1
O=C(c1cnccn1)N1CC(=O)N2[C@H](C1)[C@H](c1ccc(-c3cccc(F)c3)cc1)[C@@H]2CO	-0.65
O=C(c1cnccn1)N1CC(=O)N2[C@H](C1)[C@@H](c1ccc(-c3ccc(F)cc3)cc1)[C@@H]2CO	4.4
COc1cccc(C(=O)Nc2ccc3c(c2)C(=O)N(C)[C@@H]2CC[C@@H](CC(=O)N[C@H](C)c4ccccc4)O[C@H]2CO3)c1	-1.6
O=C(C1CCC1)N1CCCCN2[C@H](C1)[C@@H](c1ccc(C#CC3(O)CCCC3)cc1)[C@@H]2CO	-1.1
CC(=O)NC[C@H]1[C@H](c2ccc(-c3cccnc3)cc2)[C@H](CO)N1C(=O)C1CCC1	3.5
O=C(CN1CCOCC1)N1CCCCN2[C@H](CO)[C@H](c3ccc(-c4ccccc4)cc3)[C@H]2C1	-2.1
CC(=O)N1[C@H](CN(C(=O)c2ccccc2)C(C)C)[C@@H](c2ccccc2)[C@@H]1CO	1.2
COCC(=O)N1[C@H](C#N)[C@@H](c2ccccc2-c2cccc(C)c2)[C@@H]1CO	0.064
CC(C)C#Cc1ccc([C@H]2[C@@H](CO)N3C(=O)CN(C(=O)c4ccccn4)C[C@@H]23)cc1	1.5
N#C[C@H]1[C@@H](c2ccccc2-c2cccc(F)c2)[C@H](CO)N1C(=O)CN1CCOCC1	0.75
Cc1noc(C)c1NC(=O)N(C)C[C@H]1OCc2ccccc2-c2c(n(C)c3ccccc23)C(=O)N([C@H](C)CO)C[C@H]1C	-0.037
O=C(Nc1cccc(F)c1)N1CC(=O)N2[C@@H](CO)[C@H](c3ccc(-c4ccccc4)cc3)[C@@H]2C1	1.3
C[C@H](CO)N1C[C@H](C)[C@H](CN(C)S(=O)(=O)c2ccccc2F)Oc2ncc(/C=C/c3ccccc3)cc2C1=O	-1.7
CCC(=O)N1CCCCN2[C@@H](CO)[C@@H](c3ccc(-c4cccnc4)cc3)[C@@H]2C1	0.016
COCC(=O)N1CCCCN2[C@H](CO)[C@H](c3ccc(C#Cc4cccnc4)cc3)[C@@H]2C1	-3.1*
CCCC#Cc1ccc([C@H]2[C@@H](CO)N(C(=O)NC(C)C)[C@@H]2CNC(C)=O)cc1	-0.16
CC(C)CC#Cc1ccc([C@@H]2[C@@H](CO)N3C(=O)CN(S(C)(=O)=O)C[C@H]23)cc1	2.2
OC[C@H]1[C@@H](c2ccc(C#Cc3cccnc3)cc2)[C@H]2CN(Cc3ccccc3F)CCCCN21	0.14
C(=C\c1ccc(C2[C@@H]3CN(Cc4ccccn4)C[C@H]2N3)cc1)/c1ccccc1 (stereo not given in full)	-5.2*
CCN(C[C@H]1[C@H](c2ccccc2)[C@@H](CO)N1C(C)=O)C(=O)c1ccccn1	2.9
O=S(=O)(c1ccccc1)N1CCCCN2[C@H](C1)[C@H](c1ccc(-c3cncnc3)cc1)[C@@H]2CO	4.7
COc1ccccc1-c1ccc([C@@H]2[C@@H](C#N)N[C@@H]2CO)cc1	-8.9*
SMILES	IDE exosite FP
Cc1ccc(-c2ccc([C@@H]3[C@@H](CO)N4C(=O)CN(C(=O)c5cccnc5)C[C@@H]34)cc2)cc1	-3.6*
O=C(Nc1cc(F)ccc1F)N1CC(=O)N2[C@H](C1)[C@H](c1ccc(-c3cccnc3)cc1)[C@@H]2CO	-1.8
O=C(c1cccnc1)N1CC(=O)N2[C@H](C1)[C@H](c1ccc(-c3cccnc3)cc1)[C@@H]2CO	1.8
N#C[C@@H]1[C@H](c2ccccc2-c2cccc(F)c2)[C@H](CO)N1C(=O)Cc1cccnc1	2.4
COc1ccc(NC(=O)N2CCCCN3[C@@H](CO)[C@@H](c4ccc(-c5ccccc5F)cc4)[C@@H]3C2)cc1	-1.2
COC(=O)C[C@@H]1CC[C@@H]2[C@H](COc3ccc(NC(=O)Nc4cccc(C#N)c4)cc3C(=O)N2C)O1	-0.68
CN(C)CC#Cc1ccc([C@H]2[C@@H](CO)N3C(=O)CN(C(=O)c4cccc(F)c4)C[C@@H]23)cc1	1
Cc1cccc(S(=O)(=O)N2[C@@H]3CNC[C@H]2C3c2ccc(-c3ccncc3)cc2)c1 (stereo not given in full)	1.8
CN1C(=O)c2cc(NC(=O)Nc3ccccc3F)ccc2OC[C@@H]2O[C@@H](CC(=O)NCCc3ccncc3)CC[C@H]21	0.45
CCc1nc(N2[C@H](C#N)[C@@H](c3ccccc3-c3ccccc3F)[C@@H]2CO)sc1C	0.23
COCC(=O)N1CC(=O)N2[C@@H](CO)[C@@H](c3ccc(C#Cc4cccc(OC)c4)cc3)[C@@H]2C1	-7*
COc1ccc2c3c(n(C)c2c1)[C@H](CO)NCC31CN(Cc2ccc(-c3ccccn3)cc2)C1	-0.87
COc1ccccc1NC(=O)N1CC(=O)N2[C@@H](CO)[C@H](c3ccc(C#Cc4ccccc4)cc3)[C@@H]2C1	-2
CCC(=O)NC[C@H]1[C@H](c2ccc(-c3cccc(F)c3)cc2)[C@@H](CO)N1C(=O)CC	2.4
